According to the supplement of paper PMC6555819:

Experiments:
Assay in all cases: PBM binding z-score (relative to random genomic background probes); higher = stronger binding; sequences stand for … in GC…GCGATTGACAGCGTAGAATGAAGG
[1] = system: FXR:RXRa (NR concentration 270 nM, RXRa partner concentration 90 nM)
Summary of the method: (§1)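 Probes were double-stranded and carried 34-nt variable regions with direct-repeat seeds, single-nucleotide variants, half-site ablations and random human genomic background sequences, printed on custom Agilent 4×180K protein-binding microarrays. Arrays were incubated 1 h with ligand-free nuclear receptor dimers in PBS pH 7.4, 2% milk, 0.02% Triton X-100, 1 mM DTT, 0.2 mg/mL BSA and 0.4 mg/ml salmon testes DNA. Antibodies against each partner (one per run) detected binding, and scanned fluorescence was regression-normalized. Binding z-scores use the random background probes as reference.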

[2] = system: LXRa:RXRa (NR concentration 270 nM, RXRa partner concentration 90 nM)
Summary of the method: as §1

[3] = system: LXRa homodimer (NR concentration 270 nM)
Summary of the method: as §1

[4] = system: LXRb:RXRa (NR concentration 270 nM, RXRa partner concentration 90 nM)
Summary of the method: as §1

[5] = system: LXRb homodimer (NR concentration 270 nM)
Summary of the method: as §1

[6] = system: PPARa:RXRa (NR concentration 270 nM, RXRa partner concentration 90 nM)
Summary of the method: as §1

[7] = system: PPARg:RXRa (NR concentration 180 nM, RXRa partner concentration 90 nM)
Summary of the method: as §1

[8] = system: PPARg:RXRa 270nM:90nM, anti-RXR (NR concentration 270 nM, RXRa partner concentration 90 nM)
Summary of the method: as §1

[9] = system: PPARg:RXRa 30nM:10nM, anti-RXR (NR concentration 30 nM, RXRa partner concentration 10 nM)
Summary of the method: as §1

[10] = system: PPARg:RXRa 90nM:30nM, anti-RXR (NR concentration 90 nM, RXRa partner concentration 30 nM)
Summary of the method: as §1

[11] = system: PPARg:RXRa DBDmut IVT, anti-RXR (DBD mutation: RXRa K156A/R161A, NR concentration 270 nM, RXRa partner concentration 90 nM)
Summary of the method: as §1

[12] = system: PPARg:RXRa IVT, anti-PPARg (NR concentration 270 nM, RXRa partner concentration 90 nM)
Summary of the method: as §1

[13] = system: PPARg DBDmut:RXRa IVT, anti-PPARg (DBD mutation: PPARg1 K132A/R137A, NR concentration 270 nM, RXRa partner concentration 90 nM)
Summary of the method: as §1

[14] = system: PPARg DBDmut IVT, anti-PPARg (DBD mutation: PPARg1 K132A/R137A, NR concentration 270 nM)
Summary of the method: as §1

[15] = system: PPARg homodimer (NR concentration 180 nM)
Summary of the method: as §1

[16] = system: PXR:RXRa (NR concentration 270 nM, RXRa partner concentration 90 nM)
Summary of the method: as §1

[17] = system: PXR homodimer (NR concentration 270 nM)
Summary of the method: as §1

[18] = system: RARa:RXR (NR concentration 270 nM, RXRa partner concentration 90 nM)
Summary of the method: as §1

[19] = system: RARa homodimer (NR concentration 270 nM)
Summary of the method: as §1

[20] = system: RARb:RXRa (NR concentration 270 nM, RXRa partner concentration 90 nM)
Summary of the method: as §1

Sequence	PBM binding z-score [1]	PBM binding z-score [2]	PBM binding z-score [3]	PBM binding z-score [4]	PBM binding z-score [5]	PBM binding z-score [6]	PBM binding z-score [7]	PBM binding z-score [8]	PBM binding z-score [9]	PBM binding z-score [10]	PBM binding z-score [11]	PBM binding z-score [12]	PBM binding z-score [13]	PBM binding z-score [14]	PBM binding z-score [15]	PBM binding z-score [16]	PBM binding z-score [17]	PBM binding z-score [18]	PBM binding z-score [19]	PBM binding z-score [20]
CCCTACGGGTCACTCCAGGTTATAGCATCGGAGT	5.25	7.47	2.12	5.1	0.052	4.21	2.65	3.2	0.655	1.6	0.284	2.29	-0.814	-0.254	2.92	5.1	0.472	3.75	0.949	3.66
TCATATAGGTAAGCAGGTGAAAGTCCGTAAGTTA	0.125	0.178	-0.0439	0.39	-0.523	1.74	2.16	3.14	3.46	3.36	4.03	3.94	0.357	0.715	0.516	0.257	0.129	0.662	0.214	0.318
ATCGAAAGGTCGAGGTGAGTGTAGAGAAAGGGAA	4.53	3.52	0.118	2.74	0.572	4.69	3.13	3.76	1.42	2.6	0.382	2.47	0.918	-0.292	2.56	3.28	0.73	3.41	1.1	3.97
GTACCAATGTGAATAGGTCGTTGATGAGTAGGCG	-0.0565	-0.171	-0.443	-0.196	-0.467	0.275	0.47	-0.162	-0.118	-0.255	-0.469	-0.105	-0.359	0.0422	0.0773	-0.176	-0.211	0.0838	0.262	0.00696
TGTTAAAGTTCAAAGGTAACGTAAGTATCCACAC	6.98	6.1	5.38	4.53	2.3	5.47	7.2	6.84	4.03	6.36	0.162	3.26	2.15	2.02	3.98	5.77	4.11	6.35	1.41	4.93
TTACCAAGGTGAAGGACGTTGATCCCTCTGTAGA	0.74	0.584	-0.361	0.414	-0.656	1.21	0.633	1.19	0.789	1.17	1.55	2.11	0.655	-0.0196	0.106	0.213	-0.502	0.474	-0.478	1.26
CCTTACGGGTGACTCCAGGTTATAGCATCGGAGT	0.642	5.37	0.839	1.76	-0.486	1.35	0.581	0.491	-0.12	0.123	1.25	1.42	-0.537	-0.755	0.285	1.01	0.0547	1.22	-0.139	0.499
ACAGACAGGTGAGTGAAGGTAACACAGCTGGACG	0.433	0.227	-0.295	-0.073	-0.319	0.307	1.16	0.43	0.00598	0.0299	0.662	0.632	0.226	-0.221	0.391	-0.00194	0.205	0.574	0.248	0.597
CGTCCAAGGTCAGAGAGGTCAATGAATGCCGAGT	6.53	5.92	4.51	5.64	0.884	5.36	3.79	4.67	1.52	3.58	3.1	3.52	-0.295	-0.854	5.37	6.76	13.7	6.55	3.02	5.17
CGAACTAGCTCATCCAGGACAGTGAATACATTGA	-0.123	-0.399	0.0441	-0.293	-0.166	-0.4	0.522	-0.572	0.105	0.154	0.221	-0.126	-0.227	0.607	0.205	-0.344	0.167	-0.0855	-0.0939	-0.208
ACAGACACGTGAGTGAAGGTAACTCAGCTGGACG	-0.234	-0.154	-0.292	-0.456	-0.355	-0.342	0.663	-0.357	-0.193	-0.63	-0.453	-0.172	-0.0263	0.112	-0.539	-0.408	-0.777	-0.0459	-0.522	-0.255
ATATGTAGGTTAGCTGGGGTCATCCAGACTAGGC	4.52	5.5	2.24	4.39	0.905	5.22	5.73	5.6	2.9	4.8	6.84	6.06	1.71	0.818	2.58	6.14	1.99	5.79	1.43	3.34
CAAACTAGGTCACCGGAAGGTCAAAGTACGCATG	6.81	6.23	5.23	5.83	1.75	6.36	9.91	8.16	6.57	7.9	8.79	8.9	4.79	1.89	9.62	6.54	1.85	8.16	4.07	5.38
AGTCAAAGTTCATCTAGGTAAGGTAAGATATGCT	6.12	6.16	5.26	4.05	1.73	5.02	6.22	6.34	3.3	5.66	0.598	3.32	1.53	0.676	3.1	5.24	5.75	3.9	1.68	4.91
TCCTGTAGATCAGCAGGTTAAGAAAGCTGGCCAA	0.47	0.36	-0.398	0.304	-0.639	0.87	-0.289	1.6	2.43	1.83	1.6	-0.214	-0.0572	-0.0553	-0.125	0.286	-0.41	0.585	-0.442	0.219
ATACCAAGGTGATCGTGAGGTCGTTGATACTAAC	1.86	1.35	0.615	1.5	0.284	1.67	0.613	0.439	0.0505	0.47	0.604	1.28	0.214	0.382	1.03	2.86	1.53	1.82	0.745	1.42
TCTGCTAGGTCAACGACGGTCAGCTAATCTGCTA	3.49	4.34	0.203	1.97	0.156	3.28	2.09	2.97	1.76	2.26	3.89	3.94	0.0425	0.346	0.772	2.08	-0.714	2.4	-1.12	4.13
CTCGAAAGGCCGTGCTCAGGTGAGTATACCAAAC	-0.251	-0.522	-0.406	-0.298	-0.835	-0.342	-0.381	-0.723	-0.648	-0.958	-0.523	-0.175	-0.959	-0.325	-1.11	-0.568	-0.631	-0.118	-0.796	1.05
AGTCAAAGTTCACTTGGTAACGTAAGATTCAGCT	4.85	5.05	3.34	3.4	1.63	3.85	5.08	5.79	2.52	4.52	0.263	2.42	1.28	0.299	1.76	4.17	2.53	2.62	0.876	4.58
CAAACTAGGTCACCGGAAGGTCGAAGTCCGCATG	4.63	4.34	1.21	3.06	0.673	5.6	9.2	7.5	5.41	7.33	8.58	9.05	2.73	2.92	3.05	3.91	0.000336	4.49	1.1	4.8
TAGCCTAGGTAATTGGGCCAGTATAGTACGCATC	-0.768	-1.07	-0.581	-0.51	-0.491	0.679	0.785	0.424	-0.205	-0.132	1.83	2.8	0.0704	-0.276	-0.531	-0.502	-0.469	-0.743	-0.501	-0.455
AATACACGGTCACTAGGCCAGAGTAGGTACGAAT	0.614	1.45	1.32	0.203	0.449	0.827	2.67	1.74	0.885	1.15	2.08	3.87	1.22	1.13	0.988	0.0441	-0.0687	0.462	0.429	2.77
AGTCGAAGTTCACTAGGTAACGTAAGATTCAGCT	1.2	1.74	0.29	1.03	-0.107	2.81	3.18	3.43	0.891	2.44	1.76	3.45	0.653	0.81	0.849	1.88	1.18	0.939	0.371	2.91
CGTCCAAGGTCATAGGAGGTCAGTGACGACAGAT	7.82	7.6	4.84	6.12	0.978	6.02	5.6	5.9	2.05	4.62	3.6	4.57	0.237	0.133	5.09	6.69	4.69	6.08	2.29	5.44
CCGGCTGGGGCAAAGGTTACCATACTCAGTACGA	1.59	1.59	-0.197	2.03	-1.05	4.48	8.25	7.31	6.14	7.57	0.545	3.78	-0.945	-1.06	1.1	2.59	-0.422	3.83	-0.653	2.41
CCTGCTGGGTCAATGGTCAGCTAAAGCAGCTCGC	2.08	1.41	-0.526	1.11	-0.873	2.95	3.53	4.63	1.83	3.72	2.51	3.15	-1.4	-0.684	0.557	0.874	-0.552	1.78	-0.395	3.29
TCATATAGGTAAAGGCGAAAGTCGAACGATATGA	0.173	0.402	-0.495	0.229	-0.044	1.3	1.1	2.52	3.75	3.23	3.49	2.3	1.22	0.996	0.221	-0.107	0.0413	0.124	0.504	0.399
TTACCTAGGTGAAAGGTCGTTGATGCACGCCTTG	3.04	2.96	0.393	2.74	-0.415	5.66	10.4	9.22	9.2	10.2	5.23	6.14	1.6	0.889	1.73	3.69	0.261	4.82	-0.203	2.38
